# Results as given in PubChem BioAssay (NCI).
# This is part of a sample that, as a whole, favours compounds with a hit. Of some 83,000 tested, about 20% had one in any assay.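 Plates (96-well) were seeded with cells, treated with compound at one concentration, and incubated for 48 hours before percent growth was determined.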 A number with no mark means an inactive call. Activity calls are given as the source filed them. Rule for the calls: active = growth percent below 10; inactive = the rest.
# Columns and labels:
# Assay in all cases: NCI-60 one-dose screen, 48 h (100 = growth as untreated, 0 = no growth, -100 = all killed)
# Conditions in all cases: 10 µM unless noted
# T-47D breast = test system: T-47D breast
# BT-549 breast = test system: BT-549 breast
# MDA-MB-435 melanoma = test system: MDA-MB-435 melanoma
# SW-620 colon = test system: SW-620 colon
# MCF7 breast = test system: MCF7 breast
# HCT-116 colon = test system: HCT-116 colon
# HCC-2998 colon = test system: HCC-2998 colon
# KM12 colon = test system: KM12 colon
SMILES,growth (T-47D breast),growth (BT-549 breast),growth (MDA-MB-435 melanoma),growth (SW-620 colon),growth (MCF7 breast),growth (HCT-116 colon),growth (HCC-2998 colon),growth (KM12 colon)
c1ccc([P+](CCC[P+](c2ccccc2)(c2ccccc2)c2ccccc2)(c2ccccc2)c2ccccc2)cc1,45.2%,75.9%,38.6%,85.4%,59%,67.5%,48.1%,45.5%
O=C(CCC(=O)OC1CCCC1)OC1CCCC1,94.1%,99.9%,100%,103%,95.2%,109%,101%,102%
CCNC(=O)CCCCC(=O)c1c(C)[nH]c(/C=C2\N=C(c3ccc[nH]3)C=C2OC)c1C,-46.3% (active),-36.1% (active),-18.4% (active),-65.4% (active),-17.4% (active),-100% (active),48.6%,-56.9% (active)
O=S(=O)(NCCCNc1cc(-c2cn(-c3ccccc3)nc2-c2cccc(O)c2)ccn1)c1cccc(F)c1,15.6%,44.7%,49.3%,29.5%,31.2%,32.1%,10.3%,28.2%
COc1ccc2c(c1)NC(=O)CN2c1nc(NC2CC2)nc2ccccc12,13.2%,-17% (active),-36% (active),23.6%,9.56% (active),0.461% (active),6.95% (active),3.45% (active)
COC1=CC(c2ccc[nH]2)=N/C1=C\c1[nH]c(C)c(C(=O)CCCCC(=O)Oc2ccc3c(c2)CCC2C3CC[C@]3(C)[C@@H](O)CC[C@@H]23)c1C (stereo partly specified),5.62% (active),50.3%,51.2%,37.4%,27.2%,20.9%,83.1%,29.4%
COc1ccc(-c2cn[nH]c2-c2cc(OC)c3c(c2)OCO3)cc1,44%,59.3%,-55.4% (active),21.9%,13.1%,13.6%,16.8%,17.6%
COc1cc(Cn2c(SCCC(=O)Nc3ccc(F)cc3)nc3ccccc3c2=O)cc(OC)c1OC,77.8%,92.6%,106%,97.9%,91%,65.3%,95.7%,99.3%
CCN(CC)CCCC(C)N=c1cc(Nc2cc(=NC(C)CCCN(CC)CC)c3cc(OC)ccc3o2)oc2ccc(OC)cc12 (stereo unspecified),25.8%,-69.4% (active),-87.4% (active),-2.14% (active),-26.8% (active),-21.2% (active),-88.9% (active),-4.99% (active)
Cc1sc2nc(CSc3nnc(-c4ccco4)o3)[nH]c(=O)c2c1C,95.4%,102%,105%,101%,104%,115%,124%,118%
Oc1ccc(Cl)cc1-c1cc(-c2ccc(Cl)cc2)n[nH]1,30.9%,84%,84.9%,81%,3.03% (active),43.8%,22%,29.6%
CCCCCCCCCCCCNC(=S)N/N=C/c1ccc(Cl)c(Cl)c1,94.9%,120%,98.8%,110%,102%,102%,106%,102%
C=C1C(=O)O[C@H]2[C@H]1CC/C(COC(=O)NCCc1cccc(OC)c1)=C\CC[C@@]1(C)O[C@@H]21,20.4%,27.8%,39.6%,-10.8% (active),14.7%,-63.9% (active),83.5%,63.7%
COc1cc(-n2nc(C(=O)Nc3ccc(C(=O)O)cc3)nc2-c2ccccc2)cc(OC)c1OC,79%,105%,113%,101%,93.5%,91.7%,97.9%,105%
COc1ccc(/C=C2\C(=O)N(C(=O)c3csc(NC(C)=O)n3)N=C2C)cc1,99.2%,95.9%,106%,106%,88.4%,98.2%,103%,102%
COC12CC(=O)C(C(C)=O)=C(O)C1(C)c1c(O)c(C)c(O)c(C(C)=O)c1O2 (stereo unspecified),81%,78.7%,87.3%,80.2%,80.9%,80.6%,65.9%,49.6%

SMILES,growth (T-47D breast),growth (BT-549 breast),growth (MDA-MB-435 melanoma),growth (SW-620 colon),growth (MCF7 breast),growth (HCT-116 colon),growth (HCC-2998 colon),growth (KM12 colon)
COc1cc(C(=O)OCCCCCCCCCCC[P+](c2ccccc2)(c2ccccc2)c2ccccc2)ccc1O,-43.1% (active),-60.8% (active),-46.7% (active),-0.568% (active),-40.8% (active),-33.6% (active),19.3%,-80.6% (active)
Cc1cccc(-n2c(C)nc3ccc(NC(=O)NCCCl)cc3c2=O)c1,103%,101%,99.2%,97.3%,86.1%,103%,114%,106%
CCC#CC[C@H]1C/C=C2/C(=O)C=C[C@@H]2C/C=C\CCCC(=O)O1,24.1%,0.46% (active),-0.679% (active),0.0835% (active),18.3%,-70.9% (active),-67% (active),-48.8% (active)
COc1cccc(/C=C/c2c(C(=O)O)cccc2[N+](=O)[O-])c1OC,91.2%,107%,101%,99.7%,95.8%,97.9%,104%,96.8%
C=CCc1cc(Cl)cc2c(OC(C)=O)c(C(C)=O)c(-c3ccccc3)nc12,90.8%,116%,108%,107%,82.1%,105%,118%,99.5%
COc1cc(C2C3=C(COC3=O)Nc3c2ccc2c3CCCC2)cc2c1OCO2 (stereo unspecified),73.5%,9.86% (active),-16.9% (active),23.1%,16.3%,0.327% (active),5.11% (active),-34.8% (active)
CCn1cc(C(=O)O)c(=O)c2cc(F)c(N3CCN(S(=O)(=O)c4cccc5ccccc45)CC3)cc21,5.29% (active),-4.35% (active),11.4%,22.8%,14.6%,5.45% (active),31.6%,11.7%
CCn1cc(C(=O)O)c(=O)c2cc(F)c(N3CCN(S(=O)(=O)c4c(C)cc(C)cc4C)CC3)cc21,74.1%,73.7%,89.1%,95.1%,93.7%,79.2%,82.5%,87.2%
COc1ccc(-n2c(C)cc(-c3ccccc3)c2C)cc1,27.5%,47%,12.1%,41.2%,28%,21%,35.1%,37.7%
N=C(N)c1ccc(-c2ccc(-c3ccc(Cl)cc3)o2)nc1,-75.4% (active),-88% (active),-84.5% (active),-93.4% (active),-81.4% (active),-84.4% (active),-71.9% (active),-93.4% (active)
COc1ccc(-n2cnc3c(sc4ncc(Cl)cc43)c2=O)cc1,86.1%,94.9%,77.4%,98.3%,101%,54.5%,116%,55.1%
NC(C(=O)O)C(O)c1ccc(OCc2ccccc2)c(OCc2ccccc2)c1 (stereo unspecified),88.1%,95%,102%,97%,87.3%,101%,115%,100%
COc1cccc(C2CC(=O)Nc3c2c(C)nn3-c2nc3ccccc3[nH]2)c1OC (stereo unspecified),64.5%,87.1%,58.5%,77.1%,62.5%,36.2%,120%,67.9%
NCCSC(c1ccccc1)(c1ccccc1)c1ccccc1,25.6%,22.1%,-52.9% (active),19.1%,2.6% (active),7.63% (active),-41.7% (active),17.9%
CSc1ccccc1C#C/C=C\C#Cc1ccccc1N1CCCCC1=O,95.1%,92.1%,107%,100%,94.9%,95%,99.9%,114%
C=CC(=O)N[C@H](/C=C/C(=O)OCC)Cc1ccc(-c2cc(Cl)cc(Cl)c2)cc1,57.7%,84.6%,96.1%,91.7%,82.8%,72.1%,94.6%,89.8%
